CYP2C19 inhib: blockers of cytochrome P450 2C19 activity – biochemical, luminescence, ADME assay, primary screen. AID 778, 2007. CYP2C19 Supersomes, luciferin-H EGE luminescence, 30 min. P33261. 96,000 compounds, 21% hits. inhibition, % at 5 µM;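 active = CYP2C19 inhibition above a set limit at 5 µM in the primary screen, cut at about 50% in these data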;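 note: plate controls were negative control wells for no effect and 2.5 mM tranylcypromine positive control for full effect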
CYP2C9 activ: human CYP2C9 activators, primary screen, biochemical, luminescence. Cytochrome P450 2C9 (Homo sapiens), P11712. recombinant CYP2C9, luciferin-H conversion; active compounds read high; factor 1 = untreated enzyme, 0 = blocked. activation factor at 5 µM. 96,000 compounds, 1.4% hits. AID 1024, 2008;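 active = activation factor of 2 or more for CYP2C9 at a 5 µM dose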;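 note: 0 = sulfaphenazole-blocked wells and 1 = vehicle-only wells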
Target sequence (P11712 whole entry, looked up): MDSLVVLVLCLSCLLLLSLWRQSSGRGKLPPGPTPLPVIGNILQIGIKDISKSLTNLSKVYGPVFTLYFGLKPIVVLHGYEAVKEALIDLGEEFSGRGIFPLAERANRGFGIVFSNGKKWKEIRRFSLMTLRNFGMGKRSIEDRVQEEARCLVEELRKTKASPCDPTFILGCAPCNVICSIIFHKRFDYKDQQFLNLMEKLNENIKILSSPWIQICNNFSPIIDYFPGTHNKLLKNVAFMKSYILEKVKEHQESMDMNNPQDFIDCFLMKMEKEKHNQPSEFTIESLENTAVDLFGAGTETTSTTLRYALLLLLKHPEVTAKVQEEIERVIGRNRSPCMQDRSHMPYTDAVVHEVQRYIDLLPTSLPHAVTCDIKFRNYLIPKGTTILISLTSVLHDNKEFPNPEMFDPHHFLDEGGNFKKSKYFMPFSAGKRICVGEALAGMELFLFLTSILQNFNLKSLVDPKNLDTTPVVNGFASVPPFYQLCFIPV
CYP2C9 inhib: blockers of cytochrome P450 2C9 activity – biochemical, luminescence, ADME assay, primary screen; CYP2C9 Supersomes, luciferin-H conversion; P11712; AID 777, 2007; 96,000 compounds, 20% hits; inhibition, % at 5 µM;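 active = blocking of liver enzyme CYP2C9 beyond about 50% at 5 µM, limit read from the data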
Pyk2 oligo antag: antagonists of Pyk2 self-association, primary screen, Q293 cells, FERM NanoBiT luminescence, HTS; z-score (the deposit names both 25 µM and 10 µM); active compounds read low; Protein-tyrosine kinase 2-beta (Homo sapiens), Q14289; 99,000 compounds, 0.83% hits;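 active = Z-score of -3 or lower, scaled per plate to the spread of control and sample wells; inactive = z-score above -3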;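 note: negative z-score means lost luminescence so less FERM oligomerization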
Cav3 T inh: Cav3.2 calcium influx blockers – cell-based, Fluo-4 calcium fluorescence, FDSS, MLSMR library, primary screen. Voltage-dependent T-type calcium channel subunit alpha-1H (Homo sapiens), O95180. Cav3.2-expressing cells; active compounds read low. B-score at 10 µM. 100,000 compounds, 4% hits. AID 449739, 2010;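 active = single-dose well whose peak fluorescence ratio is a statistical outlier from its plate by either plate-standardised score or position-corrected B-score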
CYP2C19 act: human CYP2C19 activators, primary screen, biochemical, luminescence | Cytochrome P450 2C19 (Homo sapiens), P33261 | recombinant CYP2C19, luciferin-H EGE luminescence; active compounds read high; 0 = fully inhibited enzyme, 1 = untreated enzyme | activation factor at 5 µM | 96,000 tested, under 10 active | AID 1025, 2008;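 active = activation factor of at least 2 at 5 µM in the primary screen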;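 note: 0 = wells with 2.5 mM tranylcypromine and 1 = vehicle-only wells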
* hit, by the source's call. An excerpt weighted towards active compounds, which were near 27% of everything screened.

How did CC(C)C1N=C2c3ccccc3N=C(SCC#N)N2C1=O (stereo not drawn) do in these assays?
CYP2C19 inhib: -2.5; CYP2C9 activ: 1; CYP2C9 inhib: -4.3; Pyk2 oligo antag: -0.29; Cav3 T inh: 0.312; CYP2C19 act: 1

How did Cc1c(C)c2cc(Cl)c(OCc3nn[nH]n3)cc2oc1=O do in these assays?
CYP2C19 inhib: 92.3*; CYP2C9 activ: 0.1; CYP2C9 inhib: 93.6*; Pyk2 oligo antag: 0.24; Cav3 T inh: 0.924; CYP2C19 act: 0.1

How did Cc1occc1C(=O)N1CCN(S(C)(=O)=O)CC1 do in these assays?
Pyk2 oligo antag: 1.38; Cav3 T inh: -0.205

What do the screens show for `Cc1onc(-c2c(Cl)cccc2Cl)c1C(=O)Nc1ccc2c(c1)OCCO2`?
CYP2C19 inhib: 53.6*; CYP2C9 activ: 0.1; CYP2C9 inhib: 88.5*; Pyk2 oligo antag: -1.51; Cav3 T inh: -0.0551; CYP2C19 act: 0.5

How did O=C(CCNS(=O)(=O)c1ccc(Br)s1)Nc1ccc(Cl)cc1 do in these assays?
CYP2C19 inhib: 41.5; CYP2C9 activ: 2*; CYP2C9 inhib: -99.8; Pyk2 oligo antag: -1.31; Cav3 T inh: -1.77; CYP2C19 act: 0.6

Results for Cc1nc2c(-c3ccc(F)cc3)c(C)nn2c(C)c1CCC(=O)N1CCN(c2ccccc2)CC1 ?
CYP2C19 inhib: 50.0*; CYP2C9 activ: 0.4; CYP2C9 inhib: 56.0*; Cav3 T inh: -0.522; CYP2C19 act: 0.5

Results for O=C(Nc1ccc(S(=O)(=O)N2CCCc3ccccc32)cc1)C1CCCO1 (stereo not drawn) ?
CYP2C19 inhib: 59.5*; CYP2C9 activ: 0.3; CYP2C9 inhib: 65.3*; Pyk2 oligo antag: 0.21; Cav3 T inh: -1.35; CYP2C19 act: 0.4

What do the screens show for `COCCNc1nnc(SCC(=O)c2ccc3c(c2)OCO3)s1`?
CYP2C19 inhib: 53.4*; CYP2C9 activ: 0.7; CYP2C9 inhib: 26.5; Pyk2 oligo antag: -0.04; Cav3 T inh: 0.109; CYP2C19 act: 0.5

What do the screens show for `CO/N=C/c1ccc(Oc2ccc(C)cc2)nc1`?
CYP2C19 inhib: 31.9; CYP2C9 activ: 1.3; CYP2C9 inhib: -26.1; Pyk2 oligo antag: -0.09; Cav3 T inh: -0.234; CYP2C19 act: 0.7

How did O=C(CN1CCN(C(=O)c2ccco2)CC1)Nc1ccccc1-c1ccccc1 do in these assays?
CYP2C19 inhib: 75.6*; CYP2C9 activ: 0.2; CYP2C9 inhib: 80.0*; Pyk2 oligo antag: 0.54; Cav3 T inh: -0.0238; CYP2C19 act: 0.2

What do the screens show for `Cc1ccc(-c2noc(CN(C(=O)c3cccs3)C(C)C)n2)cc1`?
CYP2C19 inhib: 44.8; CYP2C9 activ: 0.3; CYP2C9 inhib: 74.5*; Pyk2 oligo antag: -1.59; Cav3 T inh: -1.64; CYP2C19 act: 0.6

Results for CC(=O)NCCn1c(SCc2cc(=O)n3cc(Cl)ccc3n2)nc2ccccc2c1=O ?
CYP2C19 inhib: 1.3; CYP2C9 activ: 0.6; CYP2C9 inhib: 44.1; Pyk2 oligo antag: -0.52; Cav3 T inh: 1.42; CYP2C19 act: 1

What do the screens show for `O=C(N1CCN(Cc2ccccc2)CC1)C12CC3CC(CC(C3)C1)C2`?
CYP2C19 inhib: 98.6*; CYP2C9 activ: 0.3; CYP2C9 inhib: 72.5*; Pyk2 oligo antag: -0.06; Cav3 T inh: 0.0885; CYP2C19 act: 0

How did Cc1nc(NNC(=O)c2ccc(Cl)cc2Cl)cc(-c2ccccc2)n1 do in these assays?
CYP2C19 inhib: -7.7; CYP2C9 activ: 0.5; CYP2C9 inhib: 51.3*; Pyk2 oligo antag: -0.42; Cav3 T inh: 0.112; CYP2C19 act: 1.1

How did Cc1cccc2cc(CN(CCCO)C(=O)Nc3cccc(Cl)c3)c(=O)[nH]c12 do in these assays?
CYP2C19 inhib: 70.8*; CYP2C9 activ: 0.2; CYP2C9 inhib: 81.0*; Pyk2 oligo antag: -0.64; Cav3 T inh: -2.59; CYP2C19 act: 0.3

What do the screens show for `CO/N=C/NC(=O)c1ccc([N+](=O)[O-])c(CS(=O)(=O)c2ccc(Cl)cc2)c1`?
CYP2C19 inhib: 1.6; CYP2C9 activ: 0.8; CYP2C9 inhib: 15.4; Pyk2 oligo antag: -0.17; Cav3 T inh: 0.022; CYP2C19 act: 1

Results for O=C(c1cc2nc(-c3ccco3)cc(C(F)(F)F)n2n1)N1CCN(c2ccc(F)cc2)CC1 ?
CYP2C19 inhib: 81.4*; CYP2C9 activ: 0.4; CYP2C9 inhib: 63.8*; Pyk2 oligo antag: -0.02; Cav3 T inh: -0.466; CYP2C19 act: 0.2

What do the screens show for `CCOC(=O)c1c(C(=O)OCC)c(C)n(N2C(=O)CSC2=S)c1C`?
CYP2C19 inhib: 43.7; CYP2C9 activ: 0.5; CYP2C9 inhib: 53.0*; Pyk2 oligo antag: 0.03; Cav3 T inh: -1.59; CYP2C19 act: 0.6

How did CCOC(=O)N1CCN(C(=O)c2ccc(CS(=O)(=O)c3c(Cl)cccc3Cl)o2)CC1 do in these assays?
CYP2C19 inhib: -4.7; CYP2C9 activ: 1; CYP2C9 inhib: 1.5; Cav3 T inh: -0.0378; CYP2C19 act: 1

How did COCc1cc(=O)[nH]c(/N=C(\N)Nc2ccccc2C)n1 do in these assays?
CYP2C19 inhib: -4.9; CYP2C9 activ: 1; CYP2C9 inhib: -1.2; Pyk2 oligo antag: 0.55; Cav3 T inh: -0.0465; CYP2C19 act: 1

How did O=Nc1c(O)n(Cc2ccc(Cl)c(Cl)c2)c2ccccc12 do in these assays?
CYP2C19 inhib: 50.7*; CYP2C9 activ: 0.4; CYP2C9 inhib: 61.5*; Pyk2 oligo antag: -2.74; Cav3 T inh: -2.3; CYP2C19 act: 0.5

Results for O=C(Nc1ccc(-c2csc(Nc3cccc(C(F)(F)F)c3)n2)cc1)c1cc([N+](=O)[O-])cc(C(F)(F)F)c1 ?
Cav3 T inh: -0.764

What do the screens show for `COc1cc(NC(=O)c2ccc(C)cc2)c(OC)cc1NC(=O)CN1CCCCC1`?
Pyk2 oligo antag: -0.18; Cav3 T inh: -0.134

What do the screens show for `OCCn1c(CSc2nc3ccccc3n2CCO)nc2ccccc21`?
CYP2C19 inhib: 20.1; CYP2C9 activ: 0.8; CYP2C9 inhib: 19.2; Pyk2 oligo antag: 0.32; Cav3 T inh: 0.43; CYP2C19 act: 0.8

What do the screens show for `CCOc1cc(C(=O)CCC(=O)OCC(=O)N2c3ccccc3NC(=O)C2(C)C)ccc1O`?
CYP2C19 inhib: 30.0; CYP2C9 activ: 0.9; CYP2C9 inhib: 12.3; Pyk2 oligo antag: 0.36; Cav3 T inh: -2.42; CYP2C19 act: 0.7

What do the screens show for `COC(=O)C1=C(N)Oc2cc(C)n(C)c(=O)c2C1c1ccc(Cl)c(Cl)c1` (stereo not drawn)?
CYP2C19 inhib: -8.0; CYP2C9 activ: 0.7; CYP2C9 inhib: 31.9; Pyk2 oligo antag: -1.99; Cav3 T inh: -0.116; CYP2C19 act: 1.1

Results for COc1ccc(S(=O)(=O)Nc2cc(C)ccc2OC)cc1C ?
CYP2C19 inhib: 100.1*; CYP2C9 activ: 0.2; CYP2C9 inhib: 80.4*; Pyk2 oligo antag: -1.81; Cav3 T inh: -7.65*; CYP2C19 act: 0
